Experimental data taken from PubChem BioAssay AID489043 (National Center for Advancing Translational Sciences (NCATS), 2010).
Inconclusive results are not listed. Activity calls are given as the source filed them. Calls come from the whole dose curve; as a rule, active = well fitted activation curve with a large enough effect; inconclusive = small, poorly fitted or top-dose-only effect; inactive = flat fitted curve, though single readings scatter.

What follows are molecules tested against Relaxin receptor 2 (Homo sapiens) (UniProt Q8WXD0) (assay: qHTS Assay for Agonists of the Relaxin Receptor RXFP1: RXFP2 Hit Validation). Settings: HEK293 RXFP2 cAMP TR-FRET, 30 min; series mostly up to 115 µM.
Relaxin receptor 2 (Homo sapiens), sequence (Q8WXD0 whole entry, looked up): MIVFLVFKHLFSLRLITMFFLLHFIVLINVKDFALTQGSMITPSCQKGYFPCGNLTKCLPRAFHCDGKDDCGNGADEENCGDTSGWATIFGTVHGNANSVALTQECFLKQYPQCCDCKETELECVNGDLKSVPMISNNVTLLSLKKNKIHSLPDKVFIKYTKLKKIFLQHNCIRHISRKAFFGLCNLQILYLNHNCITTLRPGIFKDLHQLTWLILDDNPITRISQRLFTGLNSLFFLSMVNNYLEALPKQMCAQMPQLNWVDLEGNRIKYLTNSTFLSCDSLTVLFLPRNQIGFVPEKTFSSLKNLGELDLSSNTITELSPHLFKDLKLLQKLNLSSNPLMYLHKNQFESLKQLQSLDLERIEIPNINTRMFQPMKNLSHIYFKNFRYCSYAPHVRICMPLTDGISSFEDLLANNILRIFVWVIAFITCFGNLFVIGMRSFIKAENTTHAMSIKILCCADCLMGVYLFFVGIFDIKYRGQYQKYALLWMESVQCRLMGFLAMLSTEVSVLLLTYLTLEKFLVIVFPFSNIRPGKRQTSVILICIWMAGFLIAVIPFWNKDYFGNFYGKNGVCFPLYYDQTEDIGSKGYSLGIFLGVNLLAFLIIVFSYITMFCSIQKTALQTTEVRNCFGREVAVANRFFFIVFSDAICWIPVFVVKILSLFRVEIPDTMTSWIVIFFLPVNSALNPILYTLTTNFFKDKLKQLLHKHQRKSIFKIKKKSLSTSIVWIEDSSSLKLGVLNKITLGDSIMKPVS
Method in brief: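 HEK293 cells expressing RXFP2, cultured 16-24 hr, treated 30 min at 37C with compounds plus PDE4 inhibitor Ro 20174. cAMP measured by HTRF TR-FRET; EC50 from Hill fits, normalized to buffer and 29 nM porcine relaxin.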
Note: nearly all actives have a fitted effect of over 65% in size.
Potency is the fitted concentration of half-maximal effect.

Row | SMILES | Potency
1 | Cc1noc(NS(=O)(=O)c2ccc(N3Cc4ccccc4C3=O)cc2)c1C | 11.9 µM (active)
2 | CCCCn1c(SCC(=O)N2CCOCC2)nc2c1c(=O)n(C)c(=O)n2C | 38.9 µM (active)
3 | CCCC(=O)Nc1ncnc2c1ncn2[C@@H]1O[C@@H]2OP(=O)(O)OC[C@H]2[C@H]1OC(=O)CCC | 0.868 µM (active)
4 | CCCn1c(SCC(=O)Nc2ccc(NC(C)=O)cc2)nc2c1c(=O)n(C)c(=O)n2C | 34.6 µM (active)
5 | CCC1(C)Cc2c(sc3c2c2ncnn2c2nnc(SCC(=O)NCc4ccco4)n32)CO1 (stereo unspecified) | 8.7 µM (active)
6 | O=C(Nc1ccccc1C(=O)NCCc1ccc(O)cc1)c1ccco1 | inactive
7 | O=C(Cn1cnc2c(nnn2-c2ccc(F)cc2)c1=O)NCC1CCCO1 (stereo unspecified) | 11 µM (active)
8 | CC(=O)c1sc(NC(=O)C(C)C)nc1C | 15.4 µM (active)
9 | O=C(Nc1ccccc1C(=O)NCc1ccco1)c1ccco1 | inactive
10 | COC(=O)c1c(N2C(=O)CC(Sc3ncccc3C(=O)O)C2=O)sc(C)c1C (stereo unspecified) | inactive
11 | CCn1c(=O)c2sccc2n2c(CCCC(=O)NCc3cccnc3)nnc12 | inactive
12 | Nc1c(S(=O)(=O)O)cc(NC(=O)c2ccccc2)c2c1C(=O)c1ccccc1C2=O | inactive
13 | Cc1ccc(C(=O)Nc2ccccc2C(=O)NCc2ccco2)cc1 | inactive
14 | Cn1c2ccccc2c2nnc(SCC(=O)Nc3cccc(C(=O)O)c3)nc21 | 30.9 µM (active)
15 | Cc1ccc2[nH]c3c(=S)nc[nH]c3c2c1 | 6.9 µM (active)
16 | C=CCNC(=O)NC(=O)COC(=O)c1nc2nccc(C)n2n1 | 34.6 µM (active)

Row | SMILES | Potency
17 | O=C(O)CSc1ccnc2cc(Cl)ccc12 | 21.8 µM (active)
18 | O=C(Nc1ccccc1C(=O)N1CCCCC1)c1ccco1 | inactive
19 | O=C(Oc1ccccc1)Oc1ccc2c(c1)oc(=O)c1ccccc12 | 19.4 µM (active)
20 | CC1(C)Cc2c(sc3c2c2ncnn2c2nnc(SCC(=O)NCc4ccco4)n32)CO1 | 7.76 µM (active)
21 | Cn1c(=O)c2sccc2n2c(CCCC(=O)NCc3ccco3)nnc12 | 34.6 µM (active)
22 | COc1cccc(CNC(=O)c2ccc(CS(=O)Cc3ccc(C)cc3)o2)c1 (stereo unspecified) | inactive
23 | O=C(Nc1ccc(Cl)cc1)Nc1ccccc1Sc1ncc([N+](=O)[O-])s1 | inactive
24 | O=C(CCc1nnc2ccc(NCCCN3CCCC3=O)nn12)NCc1ccccc1Cl | inactive
25 | COc1ccc(OC)c(CNC(=O)C2CCN(C(=O)N(C)C)CC2)c1 | inactive
26 | COC(=O)[C@@H]1C[C@@]2(O)[C@H](O)[C@H](O)[C@H](O)C[C@H]2N1Cc1cc(F)ccc1F | inactive
27 | Nc1nnc(CC(=O)N/N=C/c2ccc(-c3ccc(Cl)cc3Cl)o2)s1 | inactive
28 | CC[N+](CC)(CCCCS(=O)(=O)[O-])CCNP1(=O)C=C(c2ccccc2)OC(c2ccccc2)=C1 | 34.6 µM (active)
29 | COc1ccc(C(=O)Nc2ccc(Cl)cc2C(=O)NCc2ccco2)cc1 | 42.1 µM (active)
30 | CCNc1nc(NCC)nc(N(C)/N=C/c2ccco2)n1 | inactive
31 | Cc1cccc(NC(=O)c2ccccc2NC(=O)C2CCCCC2)c1C | inactive
